From PubChem BioAssay (NCATS) come the findings set out here.

Unmarked numbers belong to inactive results. Results filed as inconclusive are left out. Active and inactive are the calls of the source. Calls follow the shape of the dose curve; as a rule, active = well fitted curve in the direction sought with a large enough effect; inconclusive = small, poorly fitted or top-dose-only effect, or another doubt; inactive = no such curve, though single readings can be large; an effect the other way counts as inactive or inconclusive.

Experiment [1] in a line: qHTS assay for measurement of the activity of small molecule inhibitors on Zika virus induced Caspase-3 activity in human iPSC derived neural progenitor cells (hNPCs) (AID 1224857). Also: nearly all actives have a fitted effect of over 65% in size. Also: potency is read from the fitted curve at half-maximal effect. As to activity change, negative = inhibition: % of control where 0% means no effect. The essentials: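 Human iPSC-derived neural progenitor cells pretreated 1 hr with compounds, then infected with Zika virus (2 FFU/cell) for 6 hours at 37 C. Caspase-3/7 measured by Caspase-Glo luminescence; % inhibition calculated from induction scaled to uninfected (0%) and infected (100%) wells.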

The nature of experiment [2]: qHTS assay for measurement of the activity of small molecule inhibitors on Zika virus induced Caspase-3 activity in human astrocytoma cells (AID 1224859).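 Also: plate controls were ZIKV-infected untreated cells for no effect and uninfected cells for full effect.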 The essentials:
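SNB-19 astrocytoma cells, 250/well, pretreated 1 h with compounds, then Zika virus at 2 FFU/cell for 6 h at 37 C; Caspase-Glo 3/7 luminescence after 30 min; percent inhibition normalised to uninfected and infected controls.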

Experiment [3] is described as follows: P-glycoprotein substrates identified in KB-3-1 adenocarcinoma cell line, qHTS therapeutic library screen (AID 1346986). Also: nearly all actives have a fitted effect of over 60% in size. The essentials:
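Cells seeded 500/well in DMEM/10% FCS; compounds pinned in dose-response; 72 h incubation; CellTiter-Glo added, 5 min, luminescence. KB-8-5-11 run ±tariquidar to test reversal of P-gp resistance.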
(qHTS replaces the single test concentration by a dilution series.)

The nature of experiment [4]: qHTS assay to identify small molecule inhibitors of chordoma cells - UCH-1 (AID 1259355). Also: % is scaled to controls: 0 for no effect and ±100 for the full control effect; nearly all actives have a fitted effect of over 55% in size. In outline:
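Seed 800 cells per well; incubate overnight at 37 C, 5% CO2. Add test compounds (15 concentrations), then the auranofin–topoisomerase-agent combination. Incubate 48hr, add CellTiter-Glo, wait 30min, read luminescence.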

Experiment [5] can be described thus: qHTS assay to identify small molecule inhibitors of chordoma cells - UCH-2 (AID 1259356). Also: series mostly up to about 46 µM; % is scaled to controls: 0 for no effect and ±100 for the full control effect.

As to `Cn1c(=O)c2[nH]c(-c3ccccc3)nc2n(C)c1=O`, the Potency entry in experiment [1] and in experiment [2] was “inactive” in each case.
Take `CN(C)c1nc(N)c(C(=O)N=C(N)N)nc1Cl`: the Potency entry in experiment [1] and in experiment [2] was “inactive” in each case.
Take `CN1CCc2ccccc2Cc2[nH]c3ccccc3c2CC1`: the Potency entry in experiment [1] and in experiment [2] was “inactive” throughout.
With `CC(C)NCC(O)COc1cccc2ccccc12` (configuration not stated), the Potency entry in experiment [1] and in experiment [2] was “inactive” in each case.
In the case of `CC(=O)N[C@H](C(=O)O)C(C)(C)SN=O`, the Potency entry in experiment [1] and in experiment [2] was “inactive” each time.
`O=C(O)c1cc(=O)c2ccccc2[nH]1`: the Potency result in experiment [1] and in experiment [2] was “inactive” in each case.
In the case of `COc1cccc(OC)c1OCCNCC1COc2ccccc2O1` (configuration not stated), the Potency result in experiment [1] and in experiment [2] was “inactive” each time.
As to `O=C(c1ccc(Cl)cc1)N1CCN(c2ccc([N+](=O)[O-])c3ncccc23)CC1`, the Potency result in experiment [1] and in experiment [2] was “inactive” in each case.
As to `O=C(c1cc(O)c(O)c([N+](=O)[O-])c1)c1ccccc1F`, the Potency result in experiment [1] and in experiment [2] was “inactive” throughout.
As for `CCCCCCCCCCCCCCCCCC(=O)OC(CC(=O)O)C[N+](C)(C)C` (configuration not stated), the Potency entry in experiment [1] and in experiment [2] was “inactive” throughout.
Take `Clc1ccc(N2CCN(Cc3cc4ccccn4n3)CC2)cc1`: the Potency entry in experiment [1] and in experiment [2] was “inactive” in each case.
For the compound `NC(=O)C(=O)O`, the Potency entry in experiment [1] and in experiment [2] was “inactive” in each case.
For the compound `CN1C2CC(OC(=O)[C@H](CO)c3ccccc3)CC1C1OC12` (some centres not stated), the Potency entry in experiment [1] and in experiment [2] was “inactive” in each case.
Take `OCC1O[C@H](O)C(Cl)C(O)C1O` (some centres not stated): the Potency result in experiment [1] and in experiment [2] was “inactive” each time.
Turning to `CC1(C)CCC=[N+]1[O-]`, the Potency entry in experiment [1] and in experiment [2] was “inactive” each time.
Turning to `NC(N)=NC(=O)c1nc(Cl)c(N2CCCCCC2)nc1N`, the Potency entry in experiment [1] and in experiment [2] was “inactive” in each case.
Turning to `CC(C)NC[C@H](O)COc1cccc2[nH]ccc12`, the Potency entry in experiment [1] and in experiment [2] was “inactive” throughout.
Turning to `O=C(O)CC1CCCc2ccccc2C1O` (configuration not stated), the Potency entry in experiment [1] and in experiment [2] was “inactive” throughout.
In the case of `N#C/C(=C\c1ccc(-c2cc(Cl)ccc2Cl)o1)C(=O)Nc1cccc2ncccc12`, the Potency result in experiment [1] and in experiment [2] was “inactive” in each case.
In the case of `C#C[C@]1(O)CC[C@H]2[C@@H]3CCC4=Cc5oncc5CC4(C)[C@H]3CCC21C` (some centres not stated), the Potency result in experiment [1] and in experiment [2] was “inactive” in each case.
With `O=C(Nc1ccccc1)c1cc([N+](=O)[O-])ccc1Cl`, the Potency entry in experiment [1] and in experiment [2] was “inactive” throughout.
For the compound `NCCCS(=O)(=O)O`, the Potency result in experiment [1] and in experiment [2] was “inactive” each time.
As for `COc1cc2c(CCNC(C)=O)c[nH]c2cc1Cl`, the Potency result in experiment [1] and in experiment [2] was “inactive” in each case.
For the compound `C[C@@H](CN1CCC(Cc2ccccc2)CC1)[C@@H](O)c1ccc(O)cc1`, the Potency result in experiment [1] and in experiment [2] was “inactive” in each case.
Turning to `NO`, the Potency result in experiment [1] and in experiment [2] was “inactive” each time.
Take `CN(C)C(N)=NCCC[C@H](N)C(=O)O`: the Potency result in experiment [2] is “inactive”.
As to `OC[C@H]1O[C@@H](n2cnc3c(Nc4ccccc4)ncnc32)[C@H](O)[C@@H]1O`, the Potency result in experiment [2] was “inactive”.
For the compound `CCCCCCCCCCCCCCCCCC(=O)NCC(COP(=O)([O-])OCC[N+](C)(C)C)OCC` (configuration not stated), in experiment [2], the Potency entry is “inactive”.
As for `O=C(O)Cc1cccc(-c2cc(CCCCCCc3ccc(O[C@H]4O[C@H](CO)[C@@H](O)[C@H](O)[C@@H]4O)c(-c4cccc(CC(=O)O)c4)c3)ccc2O[C@H]2O[C@H](CO)[C@@H](O)[C@H](O)[C@@H]2O)c1`, the activity change, negative = inhibition in experiment [1] is 14.4% [at 0.568 µM]. In experiment [3], the outcome is “inactive [at 0.354 µM]”.
Take `O=C(CCCCCN1CCN(c2ccccc2-c2ccccc2)CC1)NC1CCCc2ccccc21` (configuration not stated): the Potency result in experiment [1] and in experiment [2] was “inactive” throughout.
Regarding `NC(=O)C(c1ccccc1)(c1ccccc1)[C@@H]1CCN(CCc2ccc3c(c2)CCO3)C1`, the Potency result in experiment [1], in experiment [4] and in experiment [5] was “inactive” each time.
As for `Cc1cc(NC(=O)Nc2ccc3c(ccn3C)c2)sn1`, the Potency entry in experiment [1] and in experiment [2] was “inactive” each time.
With `O=S(=O)(c1cccc2c(I)cccc12)N1CCCNCC1`, the Potency entry in experiment [1] and in experiment [2] was “inactive” throughout.
As to `CCNc1nc2c(ncn2[C@H]2C[C@H](O)[C@@H](CO)O2)c(=O)[nH]1`, the Potency result in experiment [1] and in experiment [3] was “inactive” in each case.
As for `COc1cc2nc(N3CCN(C(=O)OCc4ccccc4)C(C(=O)NC(C)(C)C)C3)nc(N)c2cc1OC` (configuration not stated), the Potency result in experiment [2] was “inactive”.
Regarding `Oc1cc(O)cc(/C=C/c2ccc(O)c(O)c2)c1`, the Potency in experiment [1] was 7.94 µM (active). For the same compound, the Potency result in experiment [3] is “inactive”.
`COC1=C(OC)C(=O)c2ccccc2C1=O`: the Potency entry in experiment [1] and in experiment [2] was “inactive” each time.
In the case of `C#CC1(O)CC[C@H]2[C@@H]3CCC4=CCCC[C@@H]4[C@H]3CC[C@@]21C` (some centres not stated), the Potency entry in experiment [1], in experiment [4] and in experiment [5] was “inactive” in each case.
Take `CO/N=C(\C(=O)N[C@@H]1C(=O)N2C(C(=O)O)=C(COC(C)=O)CS[C@H]12)c1csc(N)n1` (stereo in doubt): the Potency entry in experiment [1], in experiment [4] and in experiment [5] was “inactive” each time.
